High-throughput results deposited in PubChem by National Center for Advancing Translational Sciences (NCATS).
MBNL1 CUG block – inhibitors of human MBNL1 binding to CUG repeat RNA; Q9NR56; TR-FRET MBNL1-His/biotin-(CUG)12 binding, 665/545 ratio; Potency, µM (highest dose often 57.5 µM), without a hit: at the top dose activity change, negative = inhibition, actives largely listed as inhibitors; 280,000 tested, 0.036% active; AID 2675; active means well fitted inhibition curve with a large enough effect in the signal ratio, with a control signal flat, not every such curve was filed as active; inconclusive means small, poorly fitted or top-dose-only effect, or effect the other way, or a change in a side signal; inactive means no such curve, though single readings can be large or run the other way; the % refers to the signal ratio; further: potency means the concentration at half of the fitted maximal effect; on the % scale 0 is the no-effect control and ±100 the full control effect
Target sequence (Q9NR56 whole entry, looked up): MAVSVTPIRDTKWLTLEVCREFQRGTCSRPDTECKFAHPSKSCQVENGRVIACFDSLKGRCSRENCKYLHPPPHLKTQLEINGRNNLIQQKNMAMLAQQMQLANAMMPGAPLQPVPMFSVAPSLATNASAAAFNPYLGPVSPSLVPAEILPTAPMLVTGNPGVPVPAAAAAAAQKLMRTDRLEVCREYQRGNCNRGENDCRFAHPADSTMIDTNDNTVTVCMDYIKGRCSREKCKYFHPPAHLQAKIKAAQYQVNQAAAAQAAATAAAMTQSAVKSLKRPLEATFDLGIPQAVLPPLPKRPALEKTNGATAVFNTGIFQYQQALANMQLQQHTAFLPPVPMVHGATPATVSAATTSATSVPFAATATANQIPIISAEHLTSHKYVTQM
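TR-FRET between His-tagged MBNL1 and biotin-(CUG)12 RNA, detected with Tb anti-His antibody (0.055 ng/ul) and streptavidin-XL665 (5 nM), 60 min at room temperature. Compounds titrated 92 nM to 58 uM; 665/545 nm ratio normalized to buffer and complex controls.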
RORgamma inh – ROR gamma (mouse) transcription inhibition. P51450. Drosophila S2 Gal4-RORgamma UAS-luciferase reporter, 20 h. Potency, µM (doses to about 53.6 µM), without a hit: at the highest dose activity change, negative = inhibition, usual class: inhibitors. 310,000 tested, 5.4% active. AID 2551; further: potency means the concentration at half of the fitted maximal effect; on the % scale 0 is the no-effect control and ±100 the full control effect; nearly all actives have a fitted effect of over 60% in size
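Schneider cells (Drosophila), stable Gal4 DBD–ROR gamma + UAS-luc; 1 hr cmpd preincubation; Cu2+ induction 700 uM final; 20 hr ambient; luminescence.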
CtBP-E1A blk – inhibitors of CtBP/E1A interaction. 340,000 tested, 0.49% active. AlphaScreen GST-E1A/His-CtBP binding, 1536-well; active compounds read low. activity change, % (concentration not given with the values); in the data active means activity change below about -65%; inconclusive means mostly about -30% to -63%; further: on the % scale 0 is the no-effect control and ±100 the full control effect
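In 5 uL wells, 23 nL compound meets equimolar GST-E1A and His-CtBP (5X stock 125 nM each) for 2 h, 37 °C. Beads (5X, 50 ug/mL) then 1 h, 37 °C, dark.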
Gal4-VP16 FLuc – Gal4-VP16 reporter inhibition counter-screen; Drosophila S2 Gal4-VP16 UAS-luciferase, luminescence, 20 h; Potency, µM (doses to about 53.6 µM), for inactives: at the highest dose activity, negative = inhibition, hits mostly inhibitors; 310,000 tested, 3.5% active; AID 2546;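 further: Gal4-VP16 expression switched on by copper sulfate through the metallothionein promoter; potency means the concentration at half of the fitted maximal effect; on the % scale 0 is the no-effect control and ±100 the full control effect; nearly all actives have a fitted effect of over 50% in size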
Six1-Eya2 blk – inhibitors of human Six1/Eya2 interaction; Q15475+O00167; AlphaScreen GST-Six1/His-Eya2 binding, biochemical; active compounds read low; activity change, % (test concentration not listed); 360,000 tested, 0.56% active; in the data active means activity change below about -65%; inconclusive means mostly about -30% to -63%; further: on the % scale 0 is the no-effect control and ±100 the full control effect
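AlphaScreen luminescence read after one hour at 37 °C in darkness. Pin-transferred compounds met GST-Six1 and His-Eya2 protein (5X stock 250 nM/500 nM) plus glutathione donor and Ni-chelate acceptor beads (5X, 50 ug/mL).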
CBFb RUNX1 block – blocks binding between human CBF-beta and RUNX1; AID 1477; Q01196+Q13951; Potency, µM (highest dose often 59.8 µM), for the others: at the top dose activity, negative = inhibition, actives largely listed as inhibitors; AlphaScreen CBFb-His/RUNX1-biotin binding, biochemical; 230,000 tested, under 10 active; further: % of control where 0% means no effect
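AlphaScreen proximity signal reports loss of binding between His-tagged CBF-beta and biotin-labelled RUNX1, each at 30 nM. Proteins are pre-associated for 20 minutes, compounds added for 15 minutes, then beads for 90 minutes, all at ambient temperature.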
* = called active by the depositor; ? = inconclusive; . = no result given; [ ] = another dose, or the depositor's remark. Hits are enriched below; roughly 5.5% of the tested compounds scored in any of these assays. Unless noted, the call rests on the fitted dose curve; in most records, active means well fitted curve in the direction sought with a large enough effect; inconclusive means small, poorly fitted or top-dose-only effect, or another doubt; inactive means no such curve, though single readings can be large; an effect the other way counts as inactive or inconclusive.

SMILES	MBNL1 CUG block	RORgamma inh	CtBP-E1A blk	Gal4-VP16 FLuc	Six1-Eya2 blk	CBFb RUNX1 block
COc1cccc(/C=N/NC(=S)NCCc2ccccc2)c1OC	2%	11µM*	-9	?	-12	.
Cc1cc2c(cc1C)NC(=O)CC(c1ccccc1)=N2	.	.	6	.	0	.
CC(C)C(=O)OCC(=O)[C@@]12OC(C3CCCCC3)O[C@@H]1CC1C3CCC4=CC(=O)C=C[C@]4(C)C3[C@@H](O)C[C@@]12C (some centres not stated)	.	?	.	0%	.	.
Cc1cccc(NC(=S)c2nc3ccccc3s2)c1	1%	1.1µM*	-81*	5µM*	-75*	.
CSc1ccc(C(=O)C2CCCN(C(=O)CCc3c(C)nn(C)c3C)C2)cc1 (configuration not stated)	.	.	-8	.	1	.
COc1ccc(/C=C/C(=O)c2ccc(OC)cc2OC)cc1	-1%	13%	-3	-6%	3	8%
Cc1cc(C(=O)N/N=C/C=C/c2ccccc2)n[nH]1	?	-24%	4	-1%	-5	16%
COc1ccc2[nH]c(C)c(CCN(Cc3cccs3)C(=S)Nc3ccccc3)c2c1	6%	1.8µM*	-1	-22%	-16	-13%
CC1=C/C(=N\OS(=O)(=O)c2ccccc2)C(C)=CC1=O	20%	1.1µM*	-1	2.5µM*	-3	2%
CCc1c2c(nc3ccc4c(c13)OCCO4)-c1nc3ccccc3c(=O)n1C2	.	2.5µM*	.	13µM*	.	?
Cc1cc(C(F)(F)F)nc(Nc2nc(C)c3ccccc3n2)n1	-1%	6.3µM*	2	?	-1	-1%
S=c1[nH]nc(COc2ccccc2)n1/N=C/c1c(Cl)cccc1Cl	-14%	3.5µM*	3	-29%	-5	.
N#CC(c1ccccc1)C(CC(=NO)c1ccccc1)c1ccccc1 (configuration not stated)	.	.	4	.	-4	.
Cc1cccc(Nc2nnc(SCC(=O)NC(=O)CN3CCCC3=O)s2)c1	.	.	2	.	-3	.
CCc1cc(-c2oncc2-c2ccc(OC)cc2)c(O)cc1OC	.	?	.	14µM*	.	18%
COc1cccc2sc3cc(NCCCN4CCOCC4)ccc3c(=O)c12	.	.	-12	.	-13	.
COc1cccc(/C=N/Nc2ccccc2C(=O)O)c1O	8%	?	-10	-25%	-5	.
O=c1c2ccccc2[nH]c(=S)n1-c1cccc(S(=O)(=O)N2CCCC2)c1	0%	3.2µM*	-17	?	-1	1%
CC[C@H](NC(=O)/C=C/[C@H]1O[C@@H](n2cc(C)c(=O)[nH]c2=O)C[C@@H]1O)c1ccccc1	.	.	1	.	0	.
O=C(Nc1nc2ccccc2s1)c1cc2c(s1)-c1ccccc1OC2	2%	-28%	14	?	7	10%
O=C(Nc1nc2ccccc2s1)c1ccccc1	-4%	10µM*	.	?	0	-2%
CCn1c(N)nc2c1c(=O)n(C)c(=O)n2C	-7%	-19%	21	15%	12	7%
COc1ccc(-c2cc(-c3n[nH]c(=S)n3-c3ccccc3OC)[nH]n2)cc1	-9%	?	20	?	-16	-5%
Cc1ccccc1C(=O)N/N=C/c1ccncc1	-8%	-5%	3	0%	0	5%
Cc1c(NC(=S)N/N=C/C=C/c2ccc([N+](=O)[O-])cc2)c(=O)n(-c2ccccc2)n1C	?	3.2µM*	31	11µM*	13	0%
Cc1cc(NC(=O)C(C)Sc2nc(-c3cccs3)nc3ccccc23)no1 (configuration not stated)	.	.	-2	.	-10	.
COc1cnc(-c2ccccn2)nc1Sc1ccc(C)cc1	.	1.1µM*	?	10µM*	?	?
COc1ccc(CCNC(=S)NC(=O)c2ccc(Br)cc2)cc1OC	6%	13µM*	-22	?	-12	-17%
